Test results published in paper PMC9574860, “Chemical Toolkit for PARK7: Potent, Selective, and High-Throughput” (Journal of Medicinal Chemistry, 2022).
Screen size: about 7,900 compounds; about 400 (5.1%) showed an effect of 50% or more. For the sample, strong results were picked, then their nearest neighbours and some compounds at random.

These compounds were tested against Parkinson's disease protein 7 (PARK7/DJ1) (human, UniProt Q99497) (assay: primary screen, percent inhibition; read as competition with a fluorescent probe by fluorescence polarization; higher = more effect of the substance). Conditions: 100 µM.
Chain of Parkinson's disease protein 7 (PARK7/DJ1) (Q99497 whole entry, looked up, the tested form may be a part): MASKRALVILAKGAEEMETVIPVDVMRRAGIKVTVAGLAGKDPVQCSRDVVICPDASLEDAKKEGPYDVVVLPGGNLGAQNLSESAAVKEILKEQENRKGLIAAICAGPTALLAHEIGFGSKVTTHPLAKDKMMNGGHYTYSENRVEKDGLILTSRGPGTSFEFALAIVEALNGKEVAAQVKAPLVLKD
In short: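 Fluorescence-polarization probe displacement (JYQ-107, 20 nM final, 2 h) after 2 h preincubation of PARK7 (0.2 μM final) with each fragment at 100 μM final. Read-out ex/em 480/520 nm; remaining activity derived from FP signal loss relative to reference controls.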

**Q.** How did the Inhibition % turn out when Cl.ClCCN1CC2CCC(C1)O2 was run?
**A.** 3.05%

**Q.** Which Inhibition % does the source give for O=C(CCl)c1cscn1 here?
**A.** 101%

**Q.** C=CC(=O)N1CCC(c2ccco2)CC1 was tested. Which Inhibition % did it give?
**A.** 8.73%

**Q.** For CC(c1ccccc1)C1CO1 (centres unmarked), which Inhibition % is on record?
**A.** -0.54%

**Q.** For N#Cc1ncccc1N1CCc2ccccc2C1, which Inhibition % is on record?
**A.** 26.9%

**Q.** With C=CC(=O)N1CCOC(c2ccccc2)C1 (centres unmarked) as the compound, how does the Inhibition % read?
**A.** 4.98%

**Q.** Which Inhibition % does the source give for Cc1cc(C)cc(OC(=O)N2CCOCC2)c1 here?
**A.** 6.2%

**Q.** For O=C(CCl)Nc1cccc(S(=O)(=O)N2CCOCC2)c1, which Inhibition % is on record?
**A.** 8.1%

**Q.** Which Inhibition % does the source give for CS(=O)(=O)N1CCc2cc(C(=O)CCl)ccc21 here?
**A.** 36.2%

**Q.** With Cc1ccnc(NS(=O)(=O)c2ccc(S(=O)(=O)F)cc2)n1 as the compound, how does the Inhibition % read?
**A.** 36.3%

**Q.** With CC1(C)OB(c2ccco2)OC1(C)C as the compound, how does the Inhibition % read?
**A.** 7.09%

**Q.** For CC(C)c1ccccc1OCC1CO1 (centres unmarked), which Inhibition % is on record?
**A.** -4.39%

**Q.** Cn1ncc(C(=O)Nc2cccc(S(=O)(=O)F)c2)c1C#N was tested. Which Inhibition % did it give?
**A.** 4.68%

**Q.** How did the Inhibition % turn out when CCn1nc2c(cc1=O)CN(C1CC(C)OC1=O)CC2 (centres unmarked) was run?
**A.** 61.4%

**Q.** With O=C(CCl)Nc1ccc(N2CCCCC2)nc1 as the compound, how does the Inhibition % read?
**A.** 88.9%

**Q.** Which Inhibition % does the source give for CC1(C)C(=O)NC1c1ccco1 (centres unmarked) here?
**A.** 1.96%

**Q.** How did the Inhibition % turn out when CC(c1ccccc1)N(C)C(=O)Cn1cnc(C#N)n1 (centres unmarked) was run?
**A.** 7.46%

**Q.** How did the Inhibition % turn out when O=C1OCCC1Sc1ncnc2ccccc12 (centres unmarked) was run?
**A.** 54.5%

**Q.** O=C(CCl)NCc1cccc(NC(=O)C2CC2)c1 was tested. Which Inhibition % did it give?
**A.** 11.4%

**Q.** With O=C(NNS(=O)(=O)c1cccc(S(=O)(=O)F)c1)C1CCC1 as the compound, how does the Inhibition % read?
**A.** 99.9%

**Q.** With N#Cc1ccc(N2CCc3sccc3C2)cn1 as the compound, how does the Inhibition % read?
**A.** 27.1%

**Q.** Which Inhibition % does the source give for O=c1[nH]c(=O)n(C2CC2)c2nc(C3CC3)nc(S)c12 here?
**A.** 3.15%

**Q.** CN(c1ccccc1)S(=O)(=O)C=Cc1ccccc1 was tested. Which Inhibition % did it give?
**A.** 4.34%

**Q.** NC(=O)CCN(C(=O)CCl)c1ccc(F)cc1 was tested. Which Inhibition % did it give?
**A.** 37.5%

**Q.** COc1ccc(N2CCN(CC3CO3)CC2)cc1 (centres unmarked) was tested. Which Inhibition % did it give?
**A.** 12.9%

**Q.** Which Inhibition % does the source give for CC1=NOC(=O)C1CC(=O)O (centres unmarked) here?
**A.** 99%

**Q.** How did the Inhibition % turn out when CC1(C)OB(c2c(Cl)cccc2Cl)OC1(C)C was run?
**A.** 1.49%

**Q.** With O=C(Nc1ccccc1F)N1CCC(C2OCCO2)CC1 as the compound, how does the Inhibition % read?
**A.** 5.67%

**Q.** With O=C(CN1CCSC1=O)Nc1ccc(Cl)c(Cl)c1 as the compound, how does the Inhibition % read?
**A.** 0.617%

**Q.** With C=CC(=O)N(Cc1ccccc1)c1cnn(C)c1 as the compound, how does the Inhibition % read?
**A.** 29.9%

**Q.** With CC(C)C1NC(=O)C12CCCCCC2 (centres unmarked) as the compound, how does the Inhibition % read?
**A.** 9.56%

**Q.** How did the Inhibition % turn out when O=C(Cc1ccccc1Cl)N1CCCCC1C1OCCO1 (centres unmarked) was run?
**A.** 14.3%

**Q.** Which Inhibition % does the source give for CCN(C(=O)Cn1c(S)nc2ccccc2c1=O)C1CC1 here?
**A.** 0.694%

**Q.** With O=S(=O)(Oc1ccccc1C(F)(F)F)c1c[nH]cn1 as the compound, how does the Inhibition % read?
**A.** 10.4%

**Q.** Cc1ccc(CN(C)C(=O)Cn2cnc(C#N)n2)c(C)c1 was tested. Which Inhibition % did it give?
**A.** 3.86%

**Q.** For C=CC(=O)Nc1nc2c(s1)COCC2, which Inhibition % is on record?
**A.** 6.4%

**Q.** Which Inhibition % does the source give for CC(CC(O)c1ccccc1)NC(=O)c1cccnc1S (centres unmarked) here?
**A.** 5.61%

**Q.** Which Inhibition % does the source give for C=CC(=O)NC1CCCCNC1=O (centres unmarked) here?
**A.** 3.54%

**Q.** CC1(C)OB(c2cccc(OC(F)F)c2)OC1(C)C was tested. Which Inhibition % did it give?
**A.** 3.49%

**Q.** O=C(CCl)Nc1ccc2c(c1)OCCCO2 was tested. Which Inhibition % did it give?
**A.** 57.7%

**Q.** O=C(N1CCc2[nH]c3ccc(F)cc3c2C1)n1ccnc1 was tested. Which Inhibition % did it give?
**A.** 36.3%

**Q.** How did the Inhibition % turn out when CC(=O)Nc1ccc(S(=O)(=O)F)cc1 was run?
**A.** 15.8%

**Q.** Which Inhibition % does the source give for O=C(c1ccccc1)N1CCN(C(=O)n2ccnc2)CC1 here?
**A.** 2.18%

**Q.** C=CC(=O)NC1CCc2cn(C(C)C)nc2C1 (centres unmarked) was tested. Which Inhibition % did it give?
**A.** 11.9%

**Q.** How did the Inhibition % turn out when CS(=O)(=O)c1cccnc1C#N was run?
**A.** 5.26%

**Q.** How did the Inhibition % turn out when Cc1csc(-n2c(C)cc(C(=O)CCl)c2C)n1 was run?
**A.** 51%

**Q.** How did the Inhibition % turn out when O=c1cnc2ccccc2n1CCS(=O)(=O)F was run?
**A.** 13.8%

**Q.** O=C(CCl)NCc1ccc(OC(F)(F)F)cc1 was tested. Which Inhibition % did it give?
**A.** 5.21%

**Q.** With Cc1nc2ccccc2nc1S as the compound, how does the Inhibition % read?
**A.** 2.7%

**Q.** Cc1nc(C#N)c(N2CCN(C(=O)CCl)CC2)o1 was tested. Which Inhibition % did it give?
**A.** 38.4%

**Q.** For CCCc1cc(NC(=O)CCl)n(-c2ccccc2)n1, which Inhibition % is on record?
**A.** 31.6%

**Q.** With O=S(=O)(C=Cc1ccccc1)NC1CCCn2ncnc21 (centres unmarked) as the compound, how does the Inhibition % read?
**A.** 12.3%

**Q.** Which Inhibition % does the source give for CNC(=O)Oc1cccc(O)c1 here?
**A.** 37.6%

**Q.** O=C1OCCC1Sc1ccc2ccccc2n1 (centres unmarked) was tested. Which Inhibition % did it give?
**A.** -0.865%

**Q.** With Cc1cc2[nH]ncc2cc1S(=O)(=O)F as the compound, how does the Inhibition % read?
**A.** 97.4%

**Q.** For Cc1sc(NC(=O)CCl)c(C)c1C, which Inhibition % is on record?
**A.** 56.3%

**Q.** With O=C(CCl)NC(=O)NC12CC3CC(CC(C3)C1)C2 as the compound, how does the Inhibition % read?
**A.** 0.699%

**Q.** Which Inhibition % does the source give for CC(C)CC(=O)Nc1ccc(C(=O)CCl)cc1 here?
**A.** 3.15%

**Q.** With CNC(=O)C(NC(=O)CCl)c1ccccc1 (centres unmarked) as the compound, how does the Inhibition % read?
**A.** 8.83%

**Q.** With O=C(CCl)Nc1ccc(S(=O)(=O)N2CCCC2)cc1 as the compound, how does the Inhibition % read?
**A.** 85.4%

**Q.** How did the Inhibition % turn out when CC1CC(Sc2nccc(C(F)(F)F)n2)C(=O)O1 (centres unmarked) was run?
**A.** 3.32%

**Q.** Which Inhibition % does the source give for CC1CC(N2CCCCC2Cn2cncn2)C(=O)O1 (centres unmarked) here?
**A.** 1.57%

**Q.** For C=CC(=O)NC1C2Cc3ccccc3C21 (centres unmarked), which Inhibition % is on record?
**A.** 11.1%

**Q.** With CC(=O)N1CCN(C(=O)C=Cc2c(C)nn(C)c2Cl)CC1 as the compound, how does the Inhibition % read?
**A.** 8.55%

**Q.** With C=CC(=O)NCC1(C)CCOC2(CCC2)C1 (centres unmarked) as the compound, how does the Inhibition % read?
**A.** 13.5%

**Q.** N#Cc1nc(-c2ccco2)oc1N1CCN(C(=O)CCl)CC1 was tested. Which Inhibition % did it give?
**A.** 51.4%

**Q.** CC(c1nc2ccccc2s1)N(C)C(=O)CCl (centres unmarked) was tested. Which Inhibition % did it give?
**A.** 97.3%

**Q.** For COc1ccc(C(C)(C)C)cc1S(=O)(=O)n1ccnc1C, which Inhibition % is on record?
**A.** 7.71%

**Q.** With O=C(CCl)NCC(=O)c1cccs1 as the compound, how does the Inhibition % read?
**A.** 15.1%

**Q.** For O=C(CCl)Nc1cccc(I)c1, which Inhibition % is on record?
**A.** 41%

**Q.** Which Inhibition % does the source give for CC1(C)OB(c2cc(CN3CCCC3)ccc2F)OC1(C)C here?
**A.** 3.85%

**Q.** Which Inhibition % does the source give for CC1(C)OB(c2cccc(-n3ccnn3)c2)OC1(C)C here?
**A.** 6.79%

**Q.** With N#Cc1cccc(F)n1 as the compound, how does the Inhibition % read?
**A.** 4.58%

**Q.** With O=C1N(c2ccccc2)C(c2ccco2)C1(F)F (centres unmarked) as the compound, how does the Inhibition % read?
**A.** 3.32%

**Q.** Which Inhibition % does the source give for COc1ccc(NC(=O)C(C#N)=Cc2ccco2)cn1 here?
**A.** 10.5%

**Q.** With N#CC(=Cc1cc2cc(F)ccc2o1)C(N)=O as the compound, how does the Inhibition % read?
**A.** 6.05%

**Q.** How did the Inhibition % turn out when Cc1cc(CN(C)c2ccc(C#N)nc2)no1 was run?
**A.** -2.05%

**Q.** For CN(C#N)Cc1ccccc1, which Inhibition % is on record?
**A.** 62.8%

**Q.** With CN(Cc1ccc(Cl)s1)C(=O)CCl as the compound, how does the Inhibition % read?
**A.** 30.4%

**Q.** With COc1cc(S(=O)(=O)n2cccn2)c(C)cc1C as the compound, how does the Inhibition % read?
**A.** 5.05%

**Q.** With Cc1nn(-c2ccccc2)c(O)c1C(=O)CCl as the compound, how does the Inhibition % read?
**A.** 64.4%

**Q.** How did the Inhibition % turn out when Cn1cc(C(=O)CCl)cc1C(N)=O was run?
**A.** 0.329%

**Q.** How did the Inhibition % turn out when CC(C)CNc1oc(Cc2ccccc2)nc1C#N was run?
**A.** 6.85%
